# Laboratory results reported in the supplement of paper PMC6555819.
# Test system: VDR:RXRa (NR concentration 270 nM, RXRa partner concentration 90 nM)
# Test: PBM binding z-score (relative to random genomic background probes); higher = stronger binding; sequences stand for … in GC…GCGATTGACAGCGTAGAATGAAGG
# Procedure: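 Protein-binding microarray (Agilent 4x180K custom design, double-stranded 60-nt probes: 5' GC cap, 34-nt variable region, 24-nt constant primer region; full probe sequence given). Purified or IVT nuclear receptor:RXRα heterodimers (3:1 NR:RXRα, mostly 270:90 nM) or homodimers were incubated for 1 h in PBS with 2% milk and no ligand, then detected with Alexa488 antibodies. Fluorescence from o1-orientation probes (~5 replicates averaged) was converted to z-scores against 500 random hg19 background probes. Variable regions are seed direct-repeat (DR0–DR5) sites, all their single-nucleotide variants and half-site ablations.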
row,Sequence,PBM binding z-score
1,TAAATGAGGTTAAAGATCAGGGAACGTGGCGTCG,2.22
2,CTTCCAAGGTGAACAAGGTCGTTGATTACTATTC,6.21
3,CCTTACGGGTCACGAGGTTATATCACGACGAGCG,5.38
4,AGAATGAAGTTAAGATCAGGGAAACAGAATACAT,-0.31
5,TAGCCTAGGTCATTCAGGGTCCAGTATAGAAAGC,4.41
6,ATCTCTAGTTAAGACTCAGTTCAGTGAAGAACGC,1.2
7,TCTTGTAGATCATAGGTTAAGAAAGCCGAAGCCT,0.86
8,ATCTCTGGGTAACAAGTTCAGTGAAAGAGAGGAC,2.8
9,CCAACTGGGCCATCAGGTCATTGATATCAACGTT,1.98
10,CGTCCAAGGTCAATGCTACGTCAGTGAAAGCATT,3.53
11,ATATGTAGGTTAACGGGTCATTCAGTTTGCGCAT,5.16
12,CCTAGTTTGTCAGGAGGTCACACACCGGATATGA,4.19
13,CGAGCTAGGTCAGAACAGGACAGTGAAGGATGAT,0.446
14,CGTACTGGGCCAAAGGTCATTGATTCCAATGCTC,5.07
15,AGAATGAGGTTATTACGATCAGGGAATTGCGGTC,1.99
16,AATAGCAGGCCAAGGGTCACTCAAGATTAGTCCG,2.92
17,GGAACGAGGGCAAAGTTGGTAGCATCTGTCGACG,1.14
18,GCAGACAGGTGAATCGCAGGTAACTCAGGGTGGC,-0.428
19,CCTACTGGGCCATAGGTCATTGATTCCAATGCTC,2.17
20,ACTAGTTGGTCAGCTGAGTTCACACACAATTCGG,4.81

row,Sequence,PBM binding z-score
1,CAAACTAGGTCAAAGGGCAAAGTCGAGCCAACCA,3.83
2,TCTAGTTGGTCAAAGGTCACACACTCGAAATGCG,5.37
3,GCAAACAGGTGAAACGCAGGTAACTCAGGGTGGC,-0.424
4,CCTTACGGGTTACGAGGTTATAGCACGACGAGCG,2.36
5,TCTTGGAGATCAAAGGTTAAGAAAGCCGAAGCCT,1.57
6,CGATCTAGGTCAGAACAGGACAGTGAAGGATGAT,0.316
7,ATAATGAGGTTACCAAAGATCAGGGAAACGCTTG,1.81
8,CCGGACAGGTGAGAAGGTAACTCAGCCTCGATTA,-0.403
9,CTCGAAAGGTTGTGCTCAGGTGAGTATACCAAAC,0.214
10,GTACCAAGGTGAATAGGTCGTTTATGAGTAGGCG,1.07
11,ACAGACAGGTGAGTGAAGGTAACCCAGCTGGACG,-0.336
12,TCTATTAGTTGAAGGGCGACCGACGAGTCCGTTT,0.925
13,CGTCCAAGGACAAGGTCAGTGAAAGAGACTCGAA,1.54
14,CGTCCCAGGTCAAAGGTCAGTGAAGAGATGACGG,6.07
15,CCTGCTGGGCCACGAAAGGTCATTGATTCAGTGA,4.08
16,TCGAGTAGGTTAGTCGGGGCATTCTGCCAACATA,2.15
17,ATCTCTAGGTAAAAGTTCAATGAATCCCGAGGAT,2.25
18,AGAATGAGGGTATTAAGATCAGGGAATTGCGGTC,0.128
19,TCGAGTAGGTCAGTCGGGGCATTCAGCCAACATA,5.3
20,ATCGAAAGGTCGAAGGTGAGGATACCCACCCGAA,2.71
